The whole screen tested about 69,000 compounds, of which about 8,600 (12%) showed an effect of 50% or more. This is one part of a sample in which strong results are shown more often than they occur.

Data on 49 compounds can be found in ChEMBL document CHEMBL4513216, “Probing the Open Global Health Chemical Diversity Library for Multistage-Active Starting Points for Next-Generation Antimalarials” (ACS Infect Dis, 2020).

The test system of the test is Plasmodium berghei. Description: Screen against P. berghei liver stage (PbLuc), transformed with Luciferase, at 10uM. It is filed as functional, HepG2. Particulars: tested at 10 uM.
For `CN1CCC(N(CCc2ccccc2)C(=O)c2ccc(CO)cc2)CC1`, the INHIBITION is listed as 25.2%. For `CCc1nc(C2CCCN2Cc2ccn(C)c(=O)c2)no1` (centres undefined), the INHIBITION is given as 21.255%.

As for `Cc1noc(C)c1CN1CC[C@H]2OCC[C@@H](C(=O)NCC3CC3)[C@@H]2C1`, the INHIBITION amounted to -3.83%. To `CC(C)c1nc(CN(C)Cc2ccc(O)c(C(=O)O)c2)cs1` belongs -14.1%; to `Cc1ccc2c(c1)C1(CCNCC1)CC2NC(C)C` (centres undefined), -22.7%; to `Cn1c(C2CC2)nc2c1CCN(CCOc1cccc(F)c1)C2`, 11.9%. In the case of `CC(NC(=O)NCCCc1n[nH]c(N)c1C#N)c1ccc(F)cc1` (centres undefined), the INHIBITION came out at -25.8%.

Turning to `COc1cc(C)nc(N2CCN(C(=O)CN(C)C3CC3)CC2)n1`, the INHIBITION worked out at -3.18%. As to `COc1cc2c(cc1OC)C(=O)C(Sc1nnc(C)o1)C2` (centres undefined), the INHIBITION is 27.5%. For `CS(=O)(=O)N1CCN(C(=O)c2cncs2)CC(C(N)=O)C1` (centres undefined), the INHIBITION is given as -0.8525%. On to `CNC(=O)CN1CCOCC2(CCCN(Cc3ccc(F)cc3)C2)C1` (centres undefined), for which the INHIBITION amounted to 53.1%. Regarding `Cc1nc(-c2cc(Cl)c3c(c2)CC(CN)O3)c[nH]1` (centres undefined), the INHIBITION came to 24.4%. `Cc1noc(C)c1CN(C)Cc1csc(-c2ncccn2)n1`: the INHIBITION is given as 62.8%.

In the case of `Cc1ccc(C(C(=O)O)N2CCCN(Cc3ccccn3)CC2)c(F)c1` (centres undefined), the INHIBITION is listed as -1.49%.

On to `Cc1cnc(N2CCOC(C(=O)NCc3ccccc3)C2)s1` (centres undefined), for which the INHIBITION came to 12.8%. In the case of `COC(=O)c1ccc(N2CCN(C(=O)c3cc(C)on3)C(C)C2)cc1` (centres undefined) it was 54.3%; in that of `CCO[C@@H]1CCN(C(=O)c2cnc(C)cn2)[C@@H]1Cc1cnn(C)c1`, 53.2%. Consider `CCC[C@H]1CN(S(C)(=O)=O)C[C@@H]1NC(=O)Cc1ccc(F)cc1C`, for which the INHIBITION was found to be 30.3%. Consider `C[C@@H]1CN(c2ccc(Cl)cn2)CC[C@@]1(O)C1CCOCC1`, for which the INHIBITION is given as 17.215%.

Take `c1ccc(OCCNC2CCCN(Cc3noc(C4CC4)n3)C2)cc1` (centres undefined): the INHIBITION is recorded as -52.5%. For the compound `Cc1nn(C)c2nc(N(Cc3ccncc3)CC3CCCO3)sc12` (centres undefined), the INHIBITION amounted to -24%. To `COc1ccc2c(c1)OCC(Cc1cnccc1N)C2` (centres undefined) belongs 29%; to `CC(C)(C)c1nc(CN2CCCC2Cn2cncn2)no1` (centres undefined), -38%; to `Cc1nnc(CCNC(=O)Nc2ccc(S(C)(=O)=O)cc2)[nH]1`, -30%. Take `Cc1nc(C2CCCN(C(=O)c3cc4c(s3)CCCC4)C2)no1` (centres undefined): the INHIBITION is 11.2%.

Regarding `CCSc1ncc(CN2CC[C@@](O)(COC)C(C)(C)C2)cn1`, the INHIBITION is listed as 43.5%. In the case of `O=C(NCc1sc2ccccc2c1Cl)c1cc2n(n1)CCNC2`, the INHIBITION was found to be 25.1%. To `Cc1cccc(-c2noc(CNC(C)Cn3cc(C)cn3)n2)c1` (centres undefined) belongs 25.4%; to `Cc1ccc(CN2CCc3nc(C(C)C)nc(O)c3CC2)s1`, 2.55%; to `N#Cc1cc(F)ccc1CN1CCCCC1Cn1cccn1` (centres undefined), 5.03%. For `CCc1cc(=O)n(CC(=O)N2CCCC2)c(-c2cccc(F)c2)n1`, the INHIBITION is on record as 46.6%.

For the compound `Cc1nn(COc2cccc(F)c2)c(C)c1NC(=O)C1CC1`, the INHIBITION turned out to be 46.6%. As for `Cc1cc(N(C)CC2COc3ccccc3O2)nc(N)n1` (centres undefined), the INHIBITION was found to be 80.1%.

As to `CC(CCN(C)C)NC(=O)c1cccc(C(F)(F)F)c1F` (centres undefined), the INHIBITION came to 66.5%. In the case of `CC(C)C(=O)Nc1cc(C(=O)NC2CC(C)(C)NC(C)(C)C2)nn1C`, the INHIBITION was determined as 44.6%.

For `Cc1nc(CCNC(=O)c2cc(C(C)C)nn2C)sc1C`, the INHIBITION is 81%. In the case of `CS(=O)(=O)c1ccc(-c2cc(C3CC3)c(C#N)c(N)n2)cc1`, the INHIBITION is listed as -21.2%. As for `CCN(CC1CCOC1)C(=O)c1ccn(-c2cc(C)ccc2OC)n1` (centres undefined), the INHIBITION is 30.5%.

On to `CCOc1cc(C)nc(N2CCN(C(=O)Cn3cc(C)cn3)CC2)n1`, for which the INHIBITION is reported as -83.4%.

Turning to `CCc1nc(CN2CCN(C(=O)c3cnccn3)CC2)cs1`, the INHIBITION is 9.94%. Consider `CN(C)CC1CN(Cc2coc(-c3cccc(F)c3)n2)CCO1` (centres undefined), for which the INHIBITION is 11.2%. In the case of `COC(=O)[C@@H]1CCCN1C(=O)c1cn(CCCc2ccccc2)nn1`, the INHIBITION is 2.4%. In the case of `CN(C)C(=O)[C@@H]1C[C@@H]2CCN(Cc3nccs3)C[C@@H]2O1` it was 19.9%; in that of `CCC(CO)N(Cc1cccc(-n2cccn2)c1)Cc1cccs1` (centres undefined), 53.2%.

In the case of `CC1(c2ncc(CN3CCSCC3)cn2)CCCCO1` (centres undefined), the INHIBITION is given as 40.95%.

Regarding `Cn1ncc2c(=O)[nH]c(CN(Cc3ccco3)C3CC3)nc21`, the INHIBITION is 47%.

Regarding `Cc1nc2c(c(NC(C)C)n1)CCN(C(=O)c1cc[nH]n1)CC2`, the INHIBITION was 34.6%. For the compound `CCOc1nc2cnccc2n(CC(=O)NCc2ccc(C)cc2)c1=O`, the INHIBITION stood at 53.1%. Turning to `COc1ccccc1OCCCc1cncc(C(N)=O)c1`, the INHIBITION came out at 80.2%.
